Results: PubChem BioAssay AID590 (National Center for Advancing Translational Sciences (NCATS), 2007)
Where “and” joins values, the source holds several entries; their conditions need not be identical. Equal entries are not always repeated. Hit rate of the full screen: of about 59,000 compounds, about 6,500 (11%) were called active. About 15% were inconclusive and are not listed. Rule as the data show it: active = max dye-equivalent concentration above about 10 nM; inconclusive = mostly about 1.1 nM to 9.6 nM; inactive = weaker than that. What follows is part of a selection rich in actives, with near analogues and random picks from the rest.

Assay: qHTS Assay for Spectroscopic Profiling in A350 Spectral Region
Details: Compound autofluorescence, 340/450 nm, Alexa 350 dye-equivalents; active compounds read high
For O=C(O)CCC(=O)N(Cc1cccs1)Cc1cccs1, the max dye-equivalent concentration was “inactive”.
For CC1CCCC(NC(=O)CSc2nccn2C)C1C (stereo not drawn), the max dye-equivalent concentration was “inactive”.
With Fc1ccccc1CCNc1nnnn1-c1ccccc1 the max dye-equivalent concentration was “inactive”.
In the case of O=C(c1ccco1)N1CCC[C@@]2(CCN(c3ccccc3)C2)C1, the max dye-equivalent concentration is reported as “inactive”.
For O=C(CC1NCCNC1=O)Nc1ccc(Oc2ccccc2)cc1 (stereo not drawn), the max dye-equivalent concentration was “inactive”.
For COc1cc(C(=O)Nc2nccs2)cc(OC)c1OC, the max dye-equivalent concentration was “inactive”.
For CCCOc1ccc(NC(=O)C2CCCNC2=O)cc1 (stereo not drawn), the max dye-equivalent concentration was “inactive”.
With COC(=O)COc1ccc(S(=O)(=O)N2CCOCC2)cc1 the max dye-equivalent concentration was “inactive”.
With Cc1cc(C)n(-c2ccc(Cl)c(C(=O)O)n2)n1 the max dye-equivalent concentration was “inactive”.
In the case of C/C(Cl)=C\Cn1c(Nc2cccc(C)c2)nc2c1c(=O)n(C)c(=O)n2C, the max dye-equivalent concentration is reported as “inactive”.
For CCN1CCCC1CNC(=O)Cn1cnc2ccc(S(=O)(=O)N3CCC(C)CC3)cc2c1=O (stereo not drawn), the max dye-equivalent concentration was “inactive”.
For Cn1c(=O)cc(SCC(=O)N2CCN(C(=O)c3ccco3)CC2)c2ccccc21, the max dye-equivalent concentration was “inactive”.
In the case of CCCn1c(SCC(N)=O)nnc1C(C)C, the max dye-equivalent concentration is reported as “inactive”.
With CCOC(=O)CN(C)Cc1c[nH]c2ccccc12 the max dye-equivalent concentration was “inactive”.
For COC(=O)N1CN(C(=O)OC)CN(C(=O)OC)C1, the max dye-equivalent concentration was “inactive”.
For C=CCn1c(COc2ccccc2F)nnc1SCC(=O)N1CC(=O)Nc2ccccc21, the max dye-equivalent concentration was “inactive”.
With O=c1[nH]c(=O)n([C@H]2C[C@H](O)[C@H](CO)O2)cc1Br the max dye-equivalent concentration was “inactive”.
For CCSc1nc2c(c(=O)[nH]1)C(c1cccnc1)C(C(=O)OC(C)C)=C(C)N2 (stereo not drawn), the max dye-equivalent concentration was 1.2e-08 M (active).
With CS(=O)(=O)c1ccc2nc(NC(=O)CN3CCCCCC3)sc2c1 the max dye-equivalent concentration was “inactive”.
In the case of C=C(C)Cn1c(SCC(=O)NCc2ccco2)nc2sc3c(c2c1=O)CCC3, the max dye-equivalent concentration is reported as “inactive”.
For O=C(NCCc1ccccn1)c1ccc(COc2ccccc2)o1, the max dye-equivalent concentration was “inactive”.
For CC(C)OC(=O)C(C#N)c1nc2ccccc2nc1N1CCN(Cc2ccccc2)CC1 (stereo not drawn), the max dye-equivalent concentration was “inactive”.
With Cc1ccc(C(C(=O)NC2CCCC2)N(Cc2ccco2)C(=O)CCC(=O)Nc2ccccn2)cc1 (stereo not drawn) the max dye-equivalent concentration was “inactive”.
With CC(=NCc1ccc2c(c1)OCO2)C1=C(O)c2ccccc2C1=O the max dye-equivalent concentration was “inactive”.
With O=C(c1cccc(F)c1)N1CCC2(CC1)CCN(c1ccccc1)CC2 the max dye-equivalent concentration was “inactive”.
For Cc1ccc(NC(=O)CCN2CCc3ccccc3C2)cc1, the max dye-equivalent concentration was “inactive”.
In the case of Cc1ccc2c(c1)sc1ncc(NC(=O)c3ccccc3)c(=O)n12, the max dye-equivalent concentration is reported as 6.5e-08 M (active).
In the case of CCN1CCc2c(C#N)c(NCc3ccccc3)nc(NCCO)c2C1, the max dye-equivalent concentration is reported as 5e-07 M (active).
In the case of O=S(=O)(O)CCN1CCOCC1, the max dye-equivalent concentration is reported as “inactive”.
In the case of CCOc1cc2c(cc1OCC)C(C(=O)O)C(c1ccc(OC)c(O)c1)N(C)C2=O (stereo not drawn), the max dye-equivalent concentration is reported as “inactive”.
In the case of CC(C)NC(=O)N1CC[C@@]2(CCCN(C(=O)c3cccc(F)c3)C2)C1, the max dye-equivalent concentration is reported as “inactive”.
With OCCCNCc1ccccn1 the max dye-equivalent concentration was “inactive”.
With O=C(Nc1ccc(Oc2ccccc2)cc1)c1ccco1 the max dye-equivalent concentration was “inactive”.
In the case of C=CCn1c(SCc2cc(C(=O)OC)c(C)o2)nnc1-c1ccncc1, the max dye-equivalent concentration is reported as “inactive”.
For CC1CCCN(c2ccc(C(=O)NCCc3ccccc3)cn2)C1 (stereo not drawn), the max dye-equivalent concentration was “inactive”.
With COc1c(C)c2c(c(O)c1C/C=C(\C)CCC(=O)O)C(=O)OC2 the max dye-equivalent concentration was 6e-08 M (active) and 1.6e-08 M (active).
With COc1cc(-c2nc(S(=O)(=O)c3ccc(Cl)cc3)c(N(C)C)o2)cc(OC)c1OC the max dye-equivalent concentration was “inactive”.
In the case of COc1ccc(N2CCN(C(c3cc4ccc(C)cc4[nH]c3=O)c3nnnn3C3CCCC3)CC2)cc1 (stereo not drawn), the max dye-equivalent concentration is reported as “inactive”.
For Cc1ccc(C)n1C(Cc1ccccc1)C(=O)O (stereo not drawn), the max dye-equivalent concentration was 1.3e-08 M (active).
For COC(=O)[C@@H]1[C@H]2C[C@H]3c4[nH]c5cc(OC)ccc5c4CCN3C[C@@H]2C[C@@H](OC(=O)c2cc(OC)c(OC)c(OC)c2)[C@@H]1OC, the max dye-equivalent concentration was “inactive”.
In the case of Cc1cccc(-n2ncc3c(N4CCc5ccccc54)ncnc32)c1, the max dye-equivalent concentration is reported as 1.5e-08 M (active).
In the case of CCN(CC)C(=O)CSc1nnc(-c2cccc(OC)c2)o1, the max dye-equivalent concentration is reported as “inactive”.
In the case of OC(COc1cccc2ccccc12)CN1CCN(c2ccccn2)CC1 (stereo not drawn), the max dye-equivalent concentration is reported as “inactive”.
In the case of CC(C)(CSc1nncn1/N=C/c1ccco1)NS(=O)(=O)c1ccc(Cl)cc1, the max dye-equivalent concentration is reported as “inactive”.
In the case of CCCn1c(SCC(=O)Nc2c(C)cccc2C)nnc1C(C)C, the max dye-equivalent concentration is reported as “inactive”.
In the case of COCCCN1C(=O)c2ccc(C(=O)Nc3ccc(OC)cc3OC)cc2C1=O, the max dye-equivalent concentration is reported as “inactive”.
In the case of COc1ccc(-n2ncc3c(N4CCCc5ccccc54)ncnc32)cc1, the max dye-equivalent concentration is reported as 2.5e-08 M (active).
With CCOC(=O)c1c(NC(=O)CCC(=O)NCc2ccco2)sc2c1CCCC2 the max dye-equivalent concentration was “inactive”.
In the case of CC[C@]1(O)C[C@@H]2CN(CCc3c([nH]c4ccccc34)[C@@](C(=O)OC)(c3cc4c(cc3OC)N(C)[C@H]3[C@@](O)(C(=O)OC)[C@H](OC(C)=O)[C@]5(CC)C=CCN6CC[C@]43[C@@H]65)C2)C1, the max dye-equivalent concentration is reported as 5.4e-08 M (active).
With O=C(NC1CCCCC1)C1c2ccccc2C(=O)N1Cc1ccco1 (stereo not drawn) the max dye-equivalent concentration was “inactive”.
In the case of CCNc1nc(N)nc(Oc2ccc(OCC)nn2)n1, the max dye-equivalent concentration is reported as “inactive”.
With CC(C(=O)N1CCOCC1)N1c2cccc3cccc(c23)S1(=O)=O (stereo not drawn) the max dye-equivalent concentration was 8e-08 M (active).
For O=c1[nH]nc(CSCc2ccccc2Cl)[nH]1, the max dye-equivalent concentration was “inactive”.
